Results on 40 compounds are retold here after PubChem BioAssay (NCI).

Molecules are shown by their SMILES. About 83,000 compounds went through this panel and 20% of them were active in at least one assay; those are over-represented in the sample as a whole.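 Values shown are percent growth following 48 h exposure of cells in 96-well plates to a single concentration of compound; below 10 was considered active.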 The source made the active and inactive calls.

The test relates to UO-31 renal. Nature of the test: NCI-60 one-dose screen, 48 h (100 = growth as untreated, 0 = no growth, -100 = all killed). To be noted: 10 µM unless noted.
In the case of `CC/C(=C(/c1ccc(Cl)cc1)c1ccc(OCCN2CCCC2)cc1)c1ccc(OC)cc1`, the growth was 59.5% (inactive).

In the case of `c1cc2[nH]ncc2cc1-c1nc2ccc3[nH]ncc3c2c2c1CCCC2`, the growth is -0.203% (active).

In the case of `O=C(/C=C/c1ccc(Cl)cc1)c1cccc(Nc2nc(Nc3ccccc3)nc(Nc3ccccc3)n2)c1`, the growth was 61.8% (inactive).

Turning to `N#Cc1nc(-c2ccccc2)oc1S(=O)(=O)N1CCOCC1`, the growth is 82.9% (inactive).

In the case of `O=C1Nc2ccccc2/C1=C\c1nc(-c2ccccc2)n2ccccc12`, the growth is 79.8% (inactive).

Consider `O=C(COc1ccc(-c2nc3ccccc3[nH]2)cc1)N=Nc1c(O)[nH]c2ccc(Cl)cc12`, for which the growth is 93.9% (inactive).

For `COc1ccc(NC(=O)c2sc3nc(C)c(C(=O)/C=C/c4cccc(OC)c4)cc3c2N)cc1`, the growth was 27.1% (inactive).

`COc1cnc2c(c1)C(=O)c1c-2n(CCCNCCO)c(=O)c2ccncc12`: the growth was -19.8% (active).

As to `O=C(Nc1nc2ccc(F)cc2s1)c1cccnc1Nc1ccc(Cl)cc1`, the growth is 56.2% (inactive).

As to `N#CC1C=CN(CC(N)=O)c2ccc3cccnc3c21` (stereo not given), the growth is 97.9% (inactive).

As for `COc1ccc(-c2nc3c(c(-c4ccccc4)nn3-c3ccccc3)c(-c3ccc(N4CCN(C)CC4)cc3)c2C#N)cc1`, the growth was 76.2% (inactive).

Regarding `Cn1c(=O)c2[nH]c(N/N=C/c3ccccc3Br)nc2n(C)c1=O`, the growth was 92.4% (inactive).

On to `O=C(Nc1ccc(NC(=O)c2cc(=O)[nH]c3ccccc23)cc1)Nc1cccc(C(F)(F)F)c1`, for which the growth was 71% (inactive).

Take `O=C1C(Cl)=C(Oc2ccccc2)C(=O)c2ccccc21`: the growth was 51.7% (inactive).

Consider `CC(C)OC(=O)c1ccc2[nH]c(O)c(C(=Nc3ccc(N(C)C(=O)CN4CCN(C)CC4)cc3)c3ccccc3)c2c1`, for which the growth was -96.3% (active).

As to `O=C1C(Cl)=C(Nc2ccc(O)cc2)C(=O)N1Cc1ccc(Cl)cc1`, the growth is 52.2% (inactive).

Regarding `COc1cc(OC)c2sc(-c3ccc(-n4cncc4-c4ccc(OC)c(OC)c4)cc3)nc2c1`, the growth is 25.5% (inactive).

Take `CCN(CC)C(=S)SC(SC(=S)N(CC)CC)C(=O)c1nnn(-c2ccc([N+](=O)[O-])cc2)c1C`: the growth is 80.5% (inactive).

Consider `COc1cccc(CNc2ncnc3c2ncn3C2OC(CO)C(O)C2O)c1O` (stereo not given), for which the growth is 7.67% (active).

Regarding `CC(C)c1ccc(COCc2cc(CN3CCCC3)c(O)c3ncccc23)cc1`, the growth is -10.6% (active).

As to `O=C(NCc1ccccc1)Nc1ccccc1CNc1nc(Nc2ccc(OCCN3CCCC3)cc2)ncc1Cl`, the growth was 71.7% (inactive).

As to `Cc1ccc(-n2c(=S)[nH]c3sc4c(c3c2=O)CCC(=O)C4)cc1`, the growth was 43.8% (inactive).

With `Oc1c(Cl)cc(Cl)cc1/C=N/Nc1nnc(N/N=C/c2cc(Cl)cc(Cl)c2O)c2ccccc12`, the growth was 0.684% (active).

For the compound `CCCCCCC1(C)NCCO1` (stereo not given), the growth was 83.7% (inactive).

As to `Clc1ccc2c(c1)N(c1ncnc3ccc(-c4cnc5[nH]ncc5c4)cc13)CC2`, the growth is 4.18% (active).

On to `COC(=O)c1cc(-c2ccc(S(C)(=O)=O)cc2)[nH]c1N/N=C/c1c(Cl)cccc1Cl`, for which the growth is 22.5% (inactive).

Turning to `C=CCn1c(SCC(=O)Nc2ccc(C(=O)/C=C/c3ccc(Cl)cc3)cc2)nnc1-c1cc(-c2ccc(S(N)(=O)=O)cc2)nc2ccccc12`, the growth was 82.8% (inactive).

Take `Cc1cc2c(O)c(-c3cc(Cl)ccc3Cl)c3sc(=O)oc3c2cc1C`: the growth was 85.3% (inactive).

In the case of `CC(=O)N(N=Nc1ccccc1)c1cccc2ccccc12`, the growth was 61.2% (inactive).

As to `Cc1ccc(-c2nc3nc(-c4ccc(F)cc4)nc(N4CCNCC4)c3o2)cc1`, the growth was 76.7% (inactive).

With `O=c1oc2ccc([N+](=O)[O-])cc2cc1Br`, the growth is 88.5% (inactive).

For the compound `COc1ccc2nc(NC(=O)CSc3nnc4n3S(=O)(=O)c3ccccc3N4C)sc2c1`, the growth is -72.5% (active).

Regarding `Cc1ccc(-c2nn(-c3ccccc3)cc2C=C2C(=O)ON=C2C(C)C)cc1`, the growth is 72% (inactive).

`Cc1cccc(N2CCN(CC(O)COc3ccc(Cl)cc3)CC2)c1` (stereo not given): the growth was 85.3% (inactive).

Take `Cc1nc2c(=O)[nH]c(SCC(=O)Nc3cccc(F)c3)nc2[nH]c1=O`: the growth was 84% (inactive).

In the case of `CN(C)c1ccc(/C=C/C(=O)c2ccc(-n3cc(CN4CCN(c5cc6c(cc5F)c(=O)c(C(=O)O)cn6C5CC5)CC4)nn3)cc2)cc1`, the growth was 62.8% (inactive).

Turning to `COc1cc2c(c(OC)c1OC)-c1ccc(OC)c(=O)cc1[C@@H](NC(=O)CCl)CC2`, the growth is 32.8% (inactive).

Turning to `O=C(Nc1cccnc1Nc1ccc(F)cc1)c1cn(Cc2cccc(Oc3ccccc3)c2)nn1`, the growth was 46.7% (inactive).

`COc1ccc(-c2ccc3cnc4sc(-c5ccc(OC)cc5)nc4c3n2)cc1`: the growth is 61.7% (inactive).

`CN1CCN(c2ccc(NC(=O)c3cncnc3Nc3ccc(OCc4ccccn4)c(Cl)c3)cc2)CC1`: the growth is -72.1% (active).
